Shown are actives, neighbours in structure and some others; about 19% of the full set was active somewhere.
Marburg entry inh – Marburg virus entry inhibition. Marburg virus pseudotyped entry inhibition, cell reporter. Potency, µM (highest dose often 37.8 µM), without a hit: at the highest dose activity change, negative = inhibition, usual class: inhibitors. hit rate 1.8% among 300,000. AID 540276; calls by dose curve; tested in HEK293 cells; also: potency is read from the fitted curve at half-maximal effect; % is scaled to controls: 0 for no effect and ±100 for the full control effect
CHX counter – counter-screen hit for Shiga toxin inhibitors, cycloheximide; cell reporter, cycloheximide protein synthesis inhibition counterscreen; hit rate 12% among 300,000; max response, %; in the data active = max response mostly above about 13%, no sharp cut-off; inactive = mostly below about 14%; also: read at 38.3 µM for the half of the compounds with a filed dose; 0% is about no effect
Shiga toxin inh – Shiga toxin inhibition | Vero cells, Shiga toxin protein synthesis inhibition reporter | inhibition, % at 38.7 µM | hit rate 9.2% among 290,000; in the data active = inhibition mostly above about 28%, no sharp cut-off; inactive = mostly below about 43%; also: 0% is about no effect
Lassa entry inh – blocks Lassa virus binding to or entry into cells. Lassa virus pseudotype entry inhibition, cell reporter. Potency, µM (top dose mostly 37.9 µM), for the others: at the top dose activity change, negative = inhibition, actives largely listed as inhibitors. hit rate 1.2% among 300,000. AID 540256; calls by dose curve; tested in HEK293 cells; also: potency is read from the fitted curve at half-maximal effect; % is scaled to controls: 0 for no effect and ±100 for the full control effect; nearly all actives have a fitted effect of over 50% in size
Pf growth 48h – inhibits P. falciparum growth in the first generation, 48 h | Potency, µM (series often up to 28.7 µM), inactives show at the top dose activity change, negative = inhibition, most hits filed as inhibitors | P. falciparum luciferase growth in erythrocytes, 48 h | hit rate 5.9% among 310,000; also: potency is read from the fitted curve at half-maximal effect; % is scaled to controls: 0 for no effect and ±100 for the full control effect
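Compounds are pin-transferred into medium, infected erythrocytes (2% hematocrit, 0.1% parasitemia final) are added, and plates sit one parasite generation at 37 C in 5% CO2. Detection reagent is then added and luminescence measured.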
Pf growth 96h – P. falciparum growth inhibition at 96 hour, primary screen for plastid delayed-death inhibitors | P. falciparum luciferase reporter growth, 96 h | Potency, µM (doses to about 28.7 µM), for inactives: at the top dose activity change, negative = inhibition, most hits filed as inhibitors | hit rate 6.9% among 320,000; also: potency is read from the fitted curve at half-maximal effect; % is scaled to controls: 0 for no effect and ±100 for the full control effect
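P. falciparum expressing integrated firefly luciferase, in erythrocytes at 2% hematocrit, 0.05% parasitemia, incubated with compounds 96 h at 37 C, 5% CO2. Growth inhibition read as loss of luminescence; two-generation exposure targets delayed-death apicoplast inhibitors.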
* marks the source's active call; other numbers are inactive results; i = inactive; ? = inconclusive; nt = no result given; [ ] = remark or other dose. Unless noted, calls follow the shape of the dose curve; as a rule, active = well fitted inhibition curve with a large enough effect; inconclusive = small, poorly fitted or top-dose-only effect, or another doubt; inactive = no such curve, though single readings can be large or run the other way.

SMILES | Marburg entry inh | CHX counter | Shiga toxin inh | Lassa entry inh | Pf growth 48h | Pf growth 96h
CCOC(=O)/C(C#N)=C\c1ccc2c(c1)OCO2 | ? | nt | nt | 23% | nt | nt
CCCCCNC(=O)c1c[nH]c2ccc(S(=O)(=O)N3CCC4(CC3)OCCO4)cc2c1=O | -6% | -5 | -11 | ? | 13µM* | 0%
O=C(NCCCN1CCOCC1)c1cc(-c2ccc(Cl)c(Cl)c2)on1 | 2%[46.1 µM] | 7 | 20 | 4%[46.1 µM] | ? | 336%
O=C(N/N=C(\CC(=O)c1cccs1)C(F)(F)F)c1cccnc1 | -5% | 6 | 12 | -22% | ? | ?
CCC(=O)N1CCc2cc(S(=O)(=O)N3CCN(c4cc(Cl)ccc4C)CC3)ccc21 | 13%[46.1 µM] | -3 | -4 | 10%[46.1 µM] | -15% | 5.2µM*
O=C(CCNC(=O)c1ccc(Cl)cc1)Nc1ccccc1Cl | nt | -9 | -6 | nt | 3% | 13%
O=C(NC1CCN(CC(=O)N(c2ccccc2)c2ccccc2)CC1)c1ccc([N+](=O)[O-])cc1 | -27%[46.1 µM] | -3 | -10 | -2% | 39% | 8%
COCCNC(=O)c1sc2ncn(CC(=O)N3CCCCC3)c(=O)c2c1C | 17% | -3 | -4 | 26% | 36% | ?
Cc1ccc(NC(=O)N2CCN(c3ncccc3C(F)(F)F)CC2)cc1 | nt | 15* | 26 | nt | 8.3µM* | 13µM*
CCOC(=O)NC1(NCc2ccccc2)Oc2ccccc2O1 | ? | 16* | -1 | ? | ? | ?
c1ccc(Nc2nc(-c3cccs3)cs2)nc1 | ? | 33* | 88* | ? | 373% | ?
CC(C)(C)NC(=O)CSc1nc(O)cc(=O)n1-c1ccccc1 | 9% | -2 | 27 | -2% | -14% | nt
COC(=O)c1ccccc1NC(=O)CN(c1ccc(Cl)cc1)S(=O)(=O)c1ccc(OC)cc1 | 18%[46.1 µM] | nt | nt | 3%[46.1 µM] | nt | nt
O=c1c2c3c(sc2ncn1/N=C/c1cccnc1)CCCC3 | 2%[46.1 µM] | 26* | 100* | nt | -12% | -14%
COc1ccc(/C(C)=N/NC(=S)NCCc2ccccc2)c(O)c1 | ? | 0 | -3 | ? | 0.41µM* | ?
COC(=O)C1=CN(c2cc(C)cc(C)c2)C=C(C(=O)OC)C1c1ccc(OC)c(O)c1 | ? | 8 | -9 | ? | 0% | ?
CCOc1cc(NC(=S)NCCCN2CCOCC2)c(OCC)cc1NC(=O)c1ccco1 | 21% | -2 | -8 | 7% | 12% | -14%
c1cc2c3c(cccc3c1)NC1(CCCCCC1)N2 | ? | -3 | -10 | 10% | ? | nt
Nc1nc(N)nc(-c2ccc(Cl)c(Cl)c2)n1 | nt | nt | nt | nt | 114% | 210%
Cc1cnc(C(=O)NCCc2ccc(Cl)cc2)cn1 | nt | 55* | 73* | nt | 51% | 59%
CCn1cc(C(=O)N(C)c2ccc(OC)cc2OC)c2cc(OC)c(OC)cc2c1=O | nt | 47* | 58* | nt | -4% | 1%
O=C(CSc1nccc(=O)[nH]1)c1ccco1 | -17%[46.1 µM] | -2 | 2 | -6% | 12% | 18%
CCCSc1nc(C)c2cc(C)cc(C)c2n1 | ? | 4 | 17 | 12% | 8% | ?
COC(=O)c1ccccc1NC(=O)CSc1ccccc1 | 16% | 1 | 25 | 8% | -20% | 0%
COc1ccc(-c2nc3sc(CCNS(=O)(=O)c4c(C)cc(C)cc4C)c(C)n3n2)cc1 | nt | nt | nt | -19%[46.1 µM] | nt | nt
SMILES | Marburg entry inh | CHX counter | Shiga toxin inh | Lassa entry inh | Pf growth 48h | Pf growth 96h
CC(C)(C)OC(=O)N1CCC[C@@H]1CO | nt | 8 | -5 | nt | -13% | 62%
CC1(C)Cc2c(sc(NC(=O)c3ccc(Br)o3)c2C#N)CO1 | ? | 45* | 71* | ? | 223% | i
Cc1ccc(NC(=O)c2cnccn2)c(Br)c1 | 2% | 26* | nt | 10% | 53% | ?
O=C(NC(=S)NC1CC1)c1cccnc1 | 27% | 7 | -19 | -3% | -1% | 161%
Cc1ccc(NC(=O)c2sc(N)nc2-c2ccc([N+](=O)[O-])cc2)c(C)c1 | -12%[46.1 µM] | 0 | 0 | ? | -1% | 0%
O=C(NCCCn1ccnc1)c1cc(-c2cccs2)on1 | 5% | 46* | 154* | 24% | 155% | 5%
Cc1ccc2oc(/N=C(\N)NC(=O)C(C)(C)C)nc2c1 | ? | 27* | 32 | ? | -88% | -16%
CC(C)n1cnc2c(NCc3ccc(S(N)(=O)=O)cc3)nc(NCc3ccc(S(N)(=O)=O)cc3)nc21 | nt | -3 | -7 | nt | ? | ?
O=C(NCCCN1CCCC1=O)c1cccc(NS(=O)(=O)c2ccccc2)c1 | -18% | nt | nt | 2% | 3% | ?
CCSc1nnc(NC(=O)CC(C)C)s1 | nt | 18* | 28 | nt | 67% | 37%
COc1ccc(CNc2nc(-c3ccccc3)nn2C(=O)c2ccc([N+](=O)[O-])cc2)cc1 | ? | 32* | 75* | 4% | 63% | -23%
O=C(NC1CC1)c1sc2cc(Cl)ccc2c1Cl | ? | nt | nt | -4% | 55% | 64%
O=c1[nH]c2ccccc2nc1/C=C/c1ccc(Cl)cc1 | 5%[14.2 µM] | 37* | 69* | 14% | 239% | 36%
COc1ccc(Cl)cc1NC(=S)NCc1cccs1 | -11%[14.2 µM] | -2 | 42 | 15% | -8% | 16%
N#C/C(=C\c1cccc(O)c1)C(=O)Nc1ccc2c(c1)OCCO2 | nt | 60* | 83* | nt | ? | -22%
Cc1cccc(N=c2oc3cc(O)ccc3cc2C(N)=O)c1 | ? | 27* | 39* | -12% | 23% | 2%
COc1ccccc1N1CCN(C(=O)C2CCCN(c3ncnc4c3nc3n4CCCCC3)C2)CC1 (stereo not given) | ? | 6 | 27 | ? | 9.3µM* | -20%
CCc1ccc2nc3sc(C(=O)N4CCc5ccccc54)c(N)c3cc2c1 | 12% | 6 | 38 | 10% | 7% | 48%
CCSc1nnc(NC(=O)c2ccccc2C)s1 | -18%[46.1 µM] | 36* | 125* | nt | 292% | ?
Cc1cc(NC(=O)c2cc3cccc([N+](=O)[O-])c3[nH]2)ccc1F | nt | 56* | 86* | nt | ? | ?
COc1ccc(Cc2nc3ccc(C(=O)N4C[C@@H](C)O[C@@H](C)C4)cc3o2)cc1OC | nt | 44* | 62* | nt | ? | 23%
COc1ccc(NC(=O)N2CCCc3ccccc32)c(OC)c1 | 14%[46.1 µM] | 17* | 44 | ? | -8% | -47%

Screening data from PubChem.
